Out of some 360,000 compounds screened, about 7,500 (2.1%) were called active. Inconclusive results (about 8%) are left out. The list comes from a sample in which actives are over-represented; it also holds similar structures and randomly drawn compounds. Values without a mark were called inactive. Calls come from the whole dose curve; as a rule, active = well fitted cell-killing curve with a large enough effect; inconclusive = small, poorly fitted or top-dose-only effect, or effect the other way, or another doubt; inactive = no such curve, though single readings can be large or run the other way.
Assay: qHTS for induction of synthetic lethality in tumor cells producing 2HG: qHTS for the HT-1080-IDH1KD cell line;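 for activity, negative = toxicity: 0% = DMSO wells and -100% = cell-free medium wells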
Conditions: HT-1080 IDH1 knockdown viability, ATP luminescence, 48 h; series mostly up to 46.1 µM; activity, negative = toxicity: at the top concentration
Outline: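 After a 2 h attachment period, IDH1KD HT-1080 cells took pin-transferred compound for 48 h at 37 °C; ATP-based luminescence after 10 min room-temperature reagent incubation reported viability.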
Potency is the fitted concentration of half-maximal effect.

SMILES	activity, negative = toxicity	Potency
O=C(NCc1cccnc1)c1ccc2nc([C@@H]3O[C@H](CO)[C@H](O)[C@H](O)[C@H]3O)[nH]c2c1	15.5%	–
O=C(COc1cccc(Cl)c1)NCc1ccccc1	5.21%	–
CCC1(C)Cc2c(sc3[nH]c(=S)n(Cc4ccccc4)c(=O)c23)CO1 (centres undefined)	–	14.6 µM (active)
COc1ccc(-c2c(-c3ccc(OC)cc3O)nc(C)nc2C(F)(F)F)cc1	-10.8%	–
COc1ccc(NC(=O)CSc2nnnn2-c2cccc(OC)c2)cc1	-2.36%	–
CCOC(=O)c1ccc(-c2ccc(C(=O)Nc3cccnc3)o2)cc1	-18.7%	–
NC(=O)Cn1cc(/C=N\NS(=O)(=O)c2ccccc2)c2ccccc21	-7.45%	–
COc1ccc(OC)c(Cc2nnc(CCC(=O)NC3CCCC3)o2)c1	11.3%	–
CCCC(=O)Nc1nc2ccc(NC(=O)c3c(F)c(F)c(OC)c(F)c3F)cc2s1	–	0.651 µM (active)
COc1cc2ccccc2cc1C(=O)N1CCOCC1	2.75%	–
Cc1ccc(Nc2nc(-c3ccc(O)cc3O)cs2)nc1	–	1.84 µM (active)
CCOC(=O)c1ccccc1OC(=O)Oc1ccccc1C(=O)OCC	-13.5%	–
CCCCCCN1C[C@H](O)[C@@H](n2cc(C3CC3)nn2)C[C@@H]1c1ccc(Cl)cc1	6.32%	–
CCOc1ccc(OCc2ccc(C(=O)Nc3cccc(C)n3)o2)cc1	2.75% [at 9.24 µM]	–
N#CCSc1nc(-c2ccccc2)nc2ccc(F)cc12	-0.0349%	–
c1ccc(-c2nnc(N3CCOCC3)c3ccccc23)cc1	2.08%	–
O=C(CCCN1C(=O)C(c2ccccc2)Oc2cccnc21)Nc1ccccc1Br (centres undefined)	0.333%	–
NS(=O)(=O)c1ccc(CCNc2nc(C(F)(F)F)nc3ccccc23)cc1	-22.2%	–
CC(=O)N1C[C@@H](CO)[C@@H](N(C)C(=O)c2ccco2)C[C@H]1c1ccccc1	-2.1%	–
CCOC(=O)c1c(C)nc2c(c1C)c(=O)oc1ccccc12	13.5%	–
O=C(Nc1ccc(F)cc1)c1ccc(S(=O)(=O)NCc2cccnc2)cc1	-20.1%	–
CC(=O)Nc1ccc2nc(NC(=O)CS(=O)(=O)c3ccc(F)cc3)sc2c1	-0.314%	–
Cc1cccc(CN2CCN(C3CN(Cc4cn(Cc5cc(C)cc(C)c5)nn4)S(=O)(=O)C3)CC2)c1 (centres undefined)	-26.7%	–
Cc1cc(C)c2cc(C#N)c(N3CCNCC3)nc2c1	1.86%	–
COc1ccc(-c2nc(-c3ccccc3)no2)c(OC)c1	–	14.1 µM (active)

SMILES	activity, negative = toxicity	Potency
Cn1cc(C(=O)c2ccc(Cl)cc2Cl)cc1C(=O)NN	-23%	–
CN(C)c1ccc(C2N(C)C(=O)c3ccccc3N2C)cc1 (centres undefined)	-14.3%	–
COC(=O)c1ccc2nc(-c3cccc(Br)c3)c(Cc3ccc(OC)cc3C)n2c1	-8.37%	–
O=[N+]([O-])c1ccc(N2CCOCC2)cc1	-1%	–
O=C(c1cc(C2CCCCN2S(=O)(=O)c2ccccc2)on1)N1CCOCC1 (centres undefined)	19.8%	–
COc1cc(Br)cc(/C=N/c2ncn[nH]2)c1O	–	15.8 µM (active)
CCCOc1cccc(C(=O)NCCCNC(=O)c2cccnc2)c1	0.556%	–
CCOC(=O)NC(=O)/C(C#N)=C\c1ccccc1	1.01%	–
N=c1c2c(-c3ccccc3)c(-c3ccccc3)n(Cc3ccccc3)c2ncn1CCCO	–	5.62 µM (active)
Cc1ccc(NNC(=O)C2CCC2)cc1C	–	7.31 µM (active)
CCC(C(=O)NCc1ccccc1)n1c(Cc2cc(F)cc(F)c2)nc2ccccc21 (centres undefined)	3.45%	–
CCCCCCCCN1C(=O)[C@H](CC(=O)NCC23CC4CC(CC(C4)C2)C3)C[C@@]2(C(=O)OC)CCCCC=C12	4.09%	–
COc1ccc2nc(/N=C(\N)NC(=O)Nc3ccccc3)nc(C)c2c1	-26.8%	–
COc1ccc(CN2C(=O)C(CC(=O)NCCN3CCOCC3)CC(C(=O)N(C(C)C)C(C)C)=C2C)cc1 (centres undefined)	5.14%	–
CC1=C(C(=O)N2CCOCC2)CC(CC(=O)NCc2cccc3ccccc23)C(=O)N1CCC1=CCCCC1 (centres undefined)	-3.06%	–
O=C1NC(Cc2ccccc2)c2nc3ccc(Br)cc3c(=O)n2-c2cc3ccccc3cc21 (centres undefined)	-9.22%	–
O=C(CSc1nnc(-c2ccccn2)n1-c1ccccc1)Nc1ccc2c(c1)OCO2	–	23.1 µM (active)
CC(=O)Nc1ccc(Nc2c3ccccc3nc3ccccc23)cc1	–	14.6 µM (active)
Cc1ccccc1OS(=O)(=O)c1cccc([N+](=O)[O-])c1	8.36%	–
O=C(Nc1cc(F)ccc1F)c1ccc2c(=O)n3c(nc2c1)CCC3	12.3%	–
c1ccc2c(NC3C4CC5CC(C4)CC3C5)nc(N3CCOCC3)nc2c1 (centres undefined)	–	18.4 µM (active)
CC(C)c1cc(C(=O)NC2CCCCCC2)c2ccccc2n1	-15.4%	–
CC1CC(NC(=S)N(C)C)CC(C)(C)C1 (centres undefined)	3.3%	–
Clc1ccc(-c2cc(-c3ccccn3)on2)c(Cl)c1	-24.4%	–
CSc1nc(-c2ccccc2)nc(C(Cl)Cl)n1	–	18.4 µM (active)

SMILES	activity, negative = toxicity	Potency
CCNC(=O)C1(C)CCCN(C(=O)c2c(C)noc2C)C1 (centres undefined)	2.57%	–
CC(C)c1cc(CN2CCOCC2)cc(C(C)C)c1O	8.37%	–
CCCNC(=O)C1(C)CCCN(C(=O)c2oc3ccccc3c2C)C1 (centres undefined)	2.01%	–
COc1ccc(-c2csc(Nc3ccc(O)cc3)n2)cc1	–	6.51 µM (active)
COc1ccc(Cn2c(=O)oc3ccccc32)cc1	-0.0287%	–
CC(Oc1ccc(Br)cc1)C(=O)NC1CCCCCC1 (centres undefined)	-4.13%	–
O=C(CC(CC(=O)c1ccccc1)c1ccco1)c1ccccc1	0.921%	–
COC(=O)c1ccc(NC(=O)c2ccccc2NS(=O)(=O)c2ccccc2)cc1	–	11.2 µM (active)
O=C(COC(=O)c1ccc([N+](=O)[O-])cc1Cl)NC(=O)c1ccccc1	9.43%	–
OC(COc1ccc(Br)cc1)CN1CCCC1 (centres undefined)	10.1%	–
O=C(NCc1ccc(F)cc1)c1cc(C2CCCCN2C(=O)c2cccs2)on1 (centres undefined)	-16.4%	–
CC(C)(C(=O)NO)c1ccccc1	-20%	–
CCc1ccc2c(c1)NC(=O)C2(C)Cc1ccc(OC(F)(F)F)cc1 (centres undefined)	–	23.1 µM (active)
Cc1ccc(NC(=S)N(CCN2CCCCC2)Cc2ccco2)cc1C	-5.58%	–
Cc1ccccc1C1=N/C(=C/c2cccnc2)C(=O)O1	13.6%	–
COc1ccc(CCC(=O)c2ccc(OC)cc2)cc1	5.62%	–
Nc1ncnc2c1ncn2[C@@H]1O[C@H](C(=O)N2CCSC2)[C@@H](O)[C@H]1O	19%	–
CCOc1cc(/C=N/NC(=O)c2c(C)nc3ccc(Cl)cn23)ccc1O	-2.43%	–
CC1=C(C(=O)Nc2cccc(C(=O)NCC(C)c3ccccc3)c2)SCCO1 (centres undefined)	-0.161%	–
COc1ccccc1-n1c(SCC(=O)Nc2ccc(Cl)cc2)nc(O)c(Cc2ccccc2)c1=O	-24.8%	–
O=C(COc1ccc(S(=O)(=O)N2CCCC2)cc1[N+](=O)[O-])N1CCCCC1	2.99%	–
N#Cc1cccc(NC(=O)COC(=O)c2ccccc2C(=O)c2ccc(Cl)c([N+](=O)[O-])c2)c1	–	5.17 µM (active)
O=C1c2cccc3c([N+](=O)[O-])ccc(c23)C(=O)N1CC1CCCO1 (centres undefined)	–	18.4 µM (active)
O=C(/C=C/Sc1ncn[nH]1)c1ccc(Cl)cc1	–	5.8 µM (active)
C[C@@H]1CN([C@@H](C)CO)S(=O)(=O)c2ccc(-c3ccc(C(=O)N(C)C)cc3)cc2O[C@@H]1CN(C)Cc1ccccc1C(=O)O	5.52%	–

SMILES	activity, negative = toxicity	Potency
OC[C@@H]1CN(Cc2ccc(-c3ccccc3)cc2)C[C@H](n2cnc3c(NC4CCCC4)ncnc32)O1	–	20.6 µM (active)
Cc1c(C(=O)NCc2ccc(C#N)cc2)sc(=O)n1Cc1ccc(C(=O)N(C)C)cc1	-10.5%	–
O=C(c1snnc1-c1ccccc1)N1CCOCC1	13.4%	–
CCOc1ccc(Cl)cc1-c1cc(C(=O)NCc2cccs2)[nH]n1	0.448%	–
Cc1sc2ccccc2c1CNC[C@H]1O[C@@H](n2ccc(=O)[nH]c2=O)[C@H](O)[C@@H]1O	14.3%	–
Cc1cccc(NC(=O)C(C)SCc2ccccc2)c1 (centres undefined)	-0.037%	–
COc1cc(/C=N/NC(=O)c2ccoc2C)ccc1OCCN1CCCCC1	3.77%	–
COC(=O)c1cn(CC(=O)NCc2cccs2)c2ccccc12	-28%	–
O=C(C(=O)N1CCN(c2ccccc2)CC1)c1ccc2c(c1)OCO2	11%	–
Cc1cn([C@H]2C[C@H](O)[C@@H](CNC(=O)[C@H](N)Cc3cccnc3)O2)c(=O)[nH]c1=O	3.58%	–
COc1ccc(Br)c(Cn2c(C)c(C(=O)NCc3cccs3)sc2=O)c1	0.492%	–
CC1(C(=O)NS(=O)(=O)c2ccc(C#N)cc2)CCN1C(=O)c1ccc(C2CCCCC2)cc1 (centres undefined)	-17.3%	–
O=C1NC[C@H](CCCCN2C[C@H](Cc3ccccc3)N(Cc3ccccc3)C(=O)C2=O)N(CCc2ccc(O)cc2)C1=O	5.18%	–
CC(C)(C)CC(C)(C)NCC(O)COCCOc1ccc(Br)cc1 (centres undefined)	–	20.6 µM (active)
COc1cccc(-n2c(SCC(=O)NC3CCS(=O)(=O)C3)nc3ccccc3c2=O)c1 (centres undefined)	0.884%	–
CC1CN(C(=O)c2ccc([N+](=O)[O-])s2)CC(C)O1 (centres undefined)	2.25%	–
Cc1cccc(CN2CCC(CNC(=O)Nc3ccc(F)c(Cl)c3)CC2)c1	–	14.6 µM (active)
COc1ccc(-c2ccc3[nH]c4c(c3c2)CCN2C[C@H]3[C@H](C)ON(C)[C@H]3C[C@@H]42)cc1	-27.7%	–
COc1ccc(-n2c(-c3ccc(Cl)cc3)n[nH]c2=S)c(OC)c1	4.73%	–
CCOC(=O)C1(C)CCCN(C(=O)c2ccc(F)c(Cl)c2)C1 (centres undefined)	1.41%	–
C=C1C(=O)OC2C1CCC(C)=CCCC1(C)OC21 (centres undefined)	–	11.6 µM (active)
Cc1ccc(-c2ccc(C3=CC(=O)CC(C)(C)C3=O)cc2)cc1	14.6%	–
CC1(C)NC(=O)N(CC(=O)Nc2ccc(-c3ccccc3)cc2)C1=O	3.48%	–
CC(C)[C@H](NC(=O)N1CC(=O)Nc2ccccc21)C(=O)N[C@@H](Cc1c[nH]c2ccccc12)C(=O)O	-0.456%	–

Source: PubChem BioAssay AID686971 (National Center for Advancing Translational Sciences (NCATS), 2013)
